These results are taken from PubChem BioAssay AID1851 (National Center for Advancing Translational Sciences (NCATS), 2009).

Out of some 16,000 compounds screened, about 4,000 (25%) were called active. Not shown: some 26% with an inconclusive outcome. Not all results are given here. A number with no mark means an inactive call. Calls follow the shape of the dose curve; as a rule, active = well fitted curve in the direction sought with a large enough effect; inconclusive = small, poorly fitted or top-dose-only effect, or effect the other way; inactive = no such curve, though single readings can be large or run the other way.
% is scaled to controls: 0 for no effect and ±100 for the full control effect.

Cytochrome P450 2C9 (Homo sapiens), sequence (P11712 whole entry, looked up): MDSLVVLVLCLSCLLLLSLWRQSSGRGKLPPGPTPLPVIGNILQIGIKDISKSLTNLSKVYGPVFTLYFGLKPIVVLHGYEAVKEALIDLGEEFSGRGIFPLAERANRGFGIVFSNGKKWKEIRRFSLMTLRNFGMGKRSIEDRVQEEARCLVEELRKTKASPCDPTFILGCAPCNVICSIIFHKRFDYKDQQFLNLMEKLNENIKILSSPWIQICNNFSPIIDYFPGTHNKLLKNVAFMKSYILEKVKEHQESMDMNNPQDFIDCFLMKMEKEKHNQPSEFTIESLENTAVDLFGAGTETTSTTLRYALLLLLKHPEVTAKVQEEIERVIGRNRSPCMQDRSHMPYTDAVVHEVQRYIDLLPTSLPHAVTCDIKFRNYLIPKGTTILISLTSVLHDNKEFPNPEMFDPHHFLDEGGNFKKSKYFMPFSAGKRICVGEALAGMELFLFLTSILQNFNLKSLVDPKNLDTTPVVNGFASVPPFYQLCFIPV

This experiment addresses Cytochrome P450 2C9 (Homo sapiens) (UniProt P11712). Description: Cytochrome panel assay with activity outcomes. The conditions noted are these: recombinant CYP, pro-luciferin dealkylation, luminescence, p450-cyp2c9; series mostly up to 57.1 µM; activity, negative = inhibition: at the top concentration.
For `COc1ccc2[nH]cc(CCNc3cc(-c4cccnc4)ncn3)c2c1`, the activity, negative = inhibition was -3.3% [at 2.29 µM].

Take `O=C1N=C2SCCN2/C1=C\c1c(Cl)cccc1Cl`: the AC50 is 15.8 µM (active).

For the compound `Cc1nc(N2CCOCC2)nc(N2CCN(c3ccccc3)CC2)c1[N+](=O)[O-]`, the AC50 is 3.16 µM (active).

In the case of `CCCc1nnc(SCC(=O)O)n1/N=C/c1ccc2c(c1)OCO2`, the “activity, negative = inhibition” value is -24.4%.

For the compound `CC1=N[C@@](C)(COC(=O)[C@]2(C)N[C@](C)(CO)CO2)COC1=O`, the activity, negative = inhibition was 11% [at 11.4 µM].

For the compound `CCn1c(/C=C2/C(=O)N(C)c3ccccc32)nc2ccccc2c1=O`, the AC50 is 10 µM (active).

Turning to `Cc1sc(NC(=O)c2ccc(OCC(C)C)cc2)c(C(N)=O)c1-c1ccc(Cl)cc1Cl`, the AC50 is 0.562 µM (active).

As for `CN1CCN(c2ncc3ncc(=O)n(C[C@H]4CCCO4)c3n2)CC1`, the “activity, negative = inhibition” value is -1.28%.

In the case of `Cn1c(CC(=O)Nc2ccc(Cl)c(Cl)c2)nnc1SCC(=O)N1CCN(c2ccccc2)CC1`, the AC50 was 5.62 µM (active).

As to `O=C(Nc1ccc(-c2cn3ccccc3n2)cc1)c1cc(Br)ccc1O`, the activity, negative = inhibition was -1.72% [at 11.4 µM].

Consider `CCN(CC)CCCNC(=O)CC1Sc2ccccc2NC1=O` (stereo unspecified), for which the “activity, negative = inhibition” value was -23.3%.

As for `CN1CCN(c2ncc3ncc(=O)n(-c4ccccc4)c3n2)CC1`, the “activity, negative = inhibition” value is 15.8%.

Turning to `O=C(O)CSc1sc(=S)sc1SCC(=O)O`, the “activity, negative = inhibition” value was -27.2%.

In the case of `c1csc(CNc2ncncc2-c2ccc3c(c2)OCO3)c1`, the AC50 was 0.316 µM (active).

`C[C@@]1(CCOCc2ccccc2)NC(=O)NC1=O`: the “activity, negative = inhibition” value was -8.7% [at 11.4 µM].

As to `Cc1cc(C=O)c(C)n1-c1ccc(NC2CCCC2)c([N+](=O)[O-])c1`, the “activity, negative = inhibition” value is -36.3%.

Consider `CC(C)(C)c1ccc(CN(Cc2ccco2)Cc2nnnn2C2CCCC2)cc1`, for which the AC50 was 3.55 µM (active).

As for `COc1ccc2cc3cc(C(=O)NCCCN4CCOCC4)oc3nc2c1`, the “activity, negative = inhibition” value is -4.23%.

In the case of `C[C@H](C(=O)c1ccncc1)c1ccccn1`, the activity, negative = inhibition is -11.4% [at 11.4 µM].

As to `Cc1ccc(CCN2CC(C(=O)NCCN3CCOCC3)CC2=O)cc1` (stereo unspecified), the “activity, negative = inhibition” value was -10.2%.

For `CC(C)(C)c1ccc(O)c(CN(Cc2cc(C(C)(C)C)ccc2O)C2CCCCC2)c1`, the activity, negative = inhibition is -4.75% [at 11.4 µM].

As to `Cc1ccccc1-c1cncnc1N(C)Cc1ccco1`, the activity, negative = inhibition is -10.8% [at 2.29 µM].

For `COCC(=O)N1CCC2(CC1)CN(C(=O)Nc1ccccc1)C2`, the AC50 was 1.58 µM (active).

Regarding `c1ccc(-c2c3ccccc3nc3[nH]c4ccccc4c23)cc1`, the AC50 is 10 µM (active).

With `O=C(Nc1nnc(-c2ccc(Cl)cc2)o1)Nc1ccccc1Cl`, the “activity, negative = inhibition” value is -14.2%.

Take `O=C(c1ccco1)N1CCC2(CCCN(c3ccccc3)C2)CC1`: the “activity, negative = inhibition” value was 9.69%.

`COC(=O)C1CCN(CC(=O)Nc2sc3c(c2C#N)CCC3)CC1`: the AC50 was 5.62 µM (active).

As to `Cc1ccccc1/C=C\C1=NCCN1`, the “activity, negative = inhibition” value is 16.2%.

For `COc1ccc(NC(C)=O)cc1NC(=O)CN1CCN(C2c3ccccc3-c3ccccc32)CC1`, the concentration at half-maximal activity (AC50) was 10 µM (active).

`CCOC(=O)c1c(-c2ccccc2)csc1NC(=O)c1cccc(N2C(=O)CCC2=O)c1`: the half-maximal activity concentration (AC50) was 0.316 µM (active).

Consider `CCc1ccccc1N1C(=O)c2cccc3c(N4CCOCC4)c([N+](=O)[O-])cc(c23)C1=O`, for which the AC50 is 15.8 µM (active).

As for `COc1ccccc1CNc1ccnc(-c2ccc(N(C)C)cc2)n1`, the activity, negative = inhibition is -19.9% [at 2.29 µM].

Turning to `O[C@]1(c2ccccc2)c2ccccc2NC2=NCCN21`, the “activity, negative = inhibition” value is 3.96% [at 11.4 µM].

`Cc1cccc(NC(=S)NNC(=O)CCn2cc(C)cn2)c1`: the “activity, negative = inhibition” value was -7.75%.

For `CC[n+]1c(/C=C/Nc2ccccc2)oc2ccccc21`, the “activity, negative = inhibition” value was 3.83%.

Regarding `COCCNC(=O)CSc1nc2ccc(N3CCOCC3)cc2c(=O)n1Cc1ccc(OC)cc1`, the AC50 is 5.62 µM (active).

Take `CC#C[C@]1(O)CC[C@H]2[C@@H]3CCC4=CC(=O)CCC4=C3[C@H](c3ccc(N(C)C)cc3)C[C@@]21C`: the “activity, negative = inhibition” value is -27.4%.

Turning to `C[n+]1cc(-c2ccccc2)n2c1CCCCC2`, the “activity, negative = inhibition” value is 18.1%.

For the compound `COc1cccc(Cn2c(NCc3cccnc3)nc3c2c(=O)n(C)c(=O)n3C)c1`, the AC50 is 6.31 µM (active).

Consider `Cc1cn2c(-c3ccncc3)nnc2s1`, for which the “activity, negative = inhibition” value is -23.3%.

As for `COCCn1c(=O)c(-c2cccs2)nc2cnc(Oc3ccccc3)nc21`, the AC50 was 3.98 µM (active).

As to `O=C1C=C(Nc2nc(C(=O)O)cc(=O)[nH]2)c2ccccc2C1=O`, the activity, negative = inhibition was 8.04% [at 11.4 µM].

Turning to `O=C1S/C(=C/c2ccc(N3CCOCC3)o2)C(=O)N1Cc1ccc(F)cc1`, the “activity, negative = inhibition” value is -19.5%.

Turning to `CCCCC1(C)Nc2ccccc2-c2nc3ccccc3n21` (stereo unspecified), the AC50 was 12.6 µM (active).

Take `CCOC(=O)c1cnc2c(cnn2C)c1NCCCN(C)C`: the “activity, negative = inhibition” value is -2.53%.

Consider `Cc1ccc(S(=O)(=O)N[C@@H](CCc2ccccc2)CC(=O)C(C)(C)C)cc1`, for which the concentration at half-maximal activity (AC50) was 3.98 µM (active).

With `COc1ccccc1C(=O)N/C(=C/c1ccc(Br)cc1)C(=O)NCC(=O)O`, the half-maximal activity concentration (AC50) was 15.8 µM (active).

Regarding `O=S(=O)(Nc1ccc2oc(-c3ccccc3)nc2c1)c1ccccc1`, the half-maximal activity concentration (AC50) was 0.794 µM (active).

For the compound `CCN(c1ccc(NC(=O)COC(=O)c2ccc3ccccc3n2)cc1)C(C)C`, the AC50 is 20 µM (active).

On to `COc1ccccc1-c1nccc(NCc2cnc(C)cn2)n1`, for which the activity, negative = inhibition was 19.3% [at 2.29 µM].

In the case of `O=C(O)c1cc2cc(Cc3cccnc3)ccc2o1`, the “activity, negative = inhibition” value is 0.178%.
